# Data reported in PubChem BioAssay (NCI).
# Compounds without any hit were thinned out: in the full panel of roughly 83,000, 20% have a hit.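 A percent growth of 40 corresponds to 60% growth inhibition; 0 means no net growth; -100 means all cells died. Active threshold: below 10.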 Values without a mark were called inactive. Calls of active or inactive are those of the source.
# Test system: SR leukemia
# Assay: NCI-60 one-dose screen, 48 h (100 = growth as untreated, 0 = no growth, -100 = all killed)
# Settings: 10 µM unless noted
row,Compound,growth
1,CN1C(=O)/C(=C\c2nc([P+](c3ccccc3)(c3ccccc3)c3ccccc3)c(N3CCOCC3)o2)SC1=S,13.3%
2,COc1ccc2c(c1)c(-c1nc(-c3c[nH]c4ccncc34)cs1)cn2C,-26% (active)
3,COc1ccc(C(=O)c2cc3c(N)c(C(=O)Nc4ccc(C)cc4)sc3nc2C)cc1,18.1%
4,COc1cc2nc3cc([N+](=O)[O-])ccc3c(NCCNCC(C)O)c2cc1OC (stereo not drawn),-17.9% (active)
5,Cc1sc2nc(NCCc3c[nH]c4ccc(Cl)cc34)[nH]c(=O)c2c1C,15.7%
6,CC/C(=C(/c1ccc(Cl)cc1)c1ccc(OCCN(C)C)cc1)c1ccc(Cl)cc1,-6.88% (active)
7,CNC(=O)c1[nH]cc(-c2ccc(OC)cc2)c1-c1cc(OC)c2c(c1OC)OCO2,102%
8,C=CCc1c(O)c(C(=O)/C=C/c2ccccc2)c(OC)c2ccoc12,20.6%
9,COc1ccc(-c2cc(-c3ccc(Cl)cc3)c(C#N)c(=O)n2Cc2ccc(C(=O)Nc3ccccc3N)cc2)cc1,40.9%
10,COc1ccc(/C=C/C(=O)c2cccc(OCCCCOc3cccc(C(=O)/C=C/c4ccc(OC)c(OC)c4)c3)c2)cc1OC,69.4%
11,CCOC(=O)c1ccc(NC(=O)c2nc(-c3cc(OC)c(OC)c(OC)c3)n(-c3ccc(Cl)cc3)n2)cc1,92.7%
12,Cc1ccc(CNc2ccc3nc(CCC4CCCCC4)[nH]c3c2)cc1,12.8%
13,CC(=O)c1c(C)nc(SCC(=O)Nc2cccc(O)c2)n1-c1ccc(Cl)cc1,103%
